From PubChem BioAssay (NCATS) come the findings set out here.

Inconclusive results are not listed. Unmarked numbers belong to inactive results. Calls of active or inactive are those of the source. Calls follow the shape of the dose curve; as a rule, active = well fitted curve in the direction sought with a large enough effect; inconclusive = small, poorly fitted or top-dose-only effect, or another doubt; inactive = no such curve, though single readings can be large; an effect the other way counts as inactive or inconclusive.

In assay [1] the target is ATP-dependent 6-phosphofructokinase (Trypanosoma brucei brucei) (UniProt O15648). As to the kind of experiment: qHTS Assay to Find Inhibitors of T. brucei phosphofructokinase: hit validation (AID 492961).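 Also: luminescence reports ADP formed as PFK phosphorylates fructose-6-phosphate with ATP; % is scaled to controls: 0 for no effect and ±100 for the full control effect.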 The gist of the method:
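Reaction: 0.1 M triethanolamine pH 8.0, 5 mM MgCl2, F6P 0.5 mM, ATP 0.1 mM, PFK 1.25 nM, 45 min RT. Read-out: ADP-Glo luminescence. Analysis: concentration-response fits, classed by r2 and efficacy.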
(In general: Quantitative high-throughput screening tests each substance at several concentrations.)

A short description of assay [2]: qHTS profiling for inhibitors of Plasmodium falciparum proliferation (AID 504749). Also: potency is read from the fitted curve at half-maximal effect.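 As to activity, negative = inhibition: 0% = DMSO vehicle and full inhibition = artemisinin control.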 As to all read-outs here: nearly all actives have a fitted effect of over 60% in size. The following applies: P. falciparum in erythrocytes, SYBR Green DNA, 72 h; for activity, negative = inhibition: at 28.7 µM (top of the series). The method, boiled down: (§1)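 Fluorescence of SYBR Green-bound parasite DNA, read at 485/535 nm, served as the growth measure. Infected erythrocytes were cultured with compound 72 h; artemisinin (0.29 uM) and DMSO wells defined the normalization range.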

In a further assay the test system is 3D7. The description is as above. To be noted: P. falciparum in erythrocytes, SYBR Green DNA, 72 h; series mostly up to 28.7 µM. The method, boiled down: as §1
The subject of another assay is AA1029. Described as above. The following applies: P. falciparum in erythrocytes, SYBR Green DNA, 72 h; series mostly up to 28.7 µM. The method, boiled down:
as §1

In the next assay the test system is AS120. The assay is described as above. The following applies: P. falciparum in erythrocytes, SYBR Green DNA, 72 h; series mostly up to 28.7 µM. The gist of the method:
as §1

A further assay has as its system ATS189. The assay is described as above. The following applies: P. falciparum in erythrocytes, SYBR Green DNA, 72 h; series mostly up to 28.7 µM. The gist of the method: as §1
In the next assay the test system is C2A. Described as above. To be noted: P. falciparum in erythrocytes, SYBR Green DNA, 72 h; series mostly up to 28.7 µM. The gist of the method: as §1
The test system of the next assay is CP185. The description is as above. To be noted: P. falciparum in erythrocytes, SYBR Green DNA, 72 h; series mostly up to 28.7 µM. The gist of the method:
as §1

The next assay concerns CP191. The description is as above. To be noted: P. falciparum in erythrocytes, SYBR Green DNA, 72 h; series mostly up to 28.7 µM. The method, boiled down: as §1
The next assay concerns CP192. Described as above. The following applies: P. falciparum in erythrocytes, SYBR Green DNA, 72 h; series mostly up to 28.7 µM. The gist of the method: as §1
Another assay relates to CP194. The description is as above. The following applies: P. falciparum in erythrocytes, SYBR Green DNA, 72 h; series mostly up to 28.7 µM. The gist of the method:
as §1

In a further assay the test system is CP211. The assay is described as above. To be noted: P. falciparum in erythrocytes, SYBR Green DNA, 72 h; series mostly up to 28.7 µM. The method, boiled down: as §1
Another assay relates to CP217. Described as above. The following applies: P. falciparum in erythrocytes, SYBR Green DNA, 72 h; series mostly up to 28.7 µM. The method, boiled down:
as §1

For a further assay, the system named is CP237. The description is as above. To be noted: P. falciparum in erythrocytes, SYBR Green DNA, 72 h; series mostly up to 28.7 µM. The method, boiled down: as §1
For the next assay, the system named is CP238. The description is as above. The following applies: P. falciparum in erythrocytes, SYBR Green DNA, 72 h; series mostly up to 28.7 µM. The method, boiled down:
as §1

The test system of the next assay is CP247. Described as above. The following applies: P. falciparum in erythrocytes, SYBR Green DNA, 72 h; series mostly up to 28.7 µM. The method, boiled down:
as §1

In another assay the test system is CP252. Described as above. The following applies: P. falciparum in erythrocytes, SYBR Green DNA, 72 h; series mostly up to 28.7 µM. The gist of the method: as §1
The subject of a further assay is CP286. Described as above. The following applies: P. falciparum in erythrocytes, SYBR Green DNA, 72 h; series mostly up to 28.7 µM. The gist of the method:
as §1

A further assay deals with Dd2. The assay is described as above. The following applies: P. falciparum in erythrocytes, SYBR Green DNA, 72 h; series mostly up to 28.7 µM. The gist of the method:
as §1

A further assay has as its system P94_40. The assay is described as above. To be noted: P. falciparum in erythrocytes, SYBR Green DNA, 72 h; series mostly up to 28.7 µM. The method, boiled down: as §1

Sequence of ATP-dependent 6-phosphofructokinase (Trypanosoma brucei brucei) (O15648 whole entry, looked up): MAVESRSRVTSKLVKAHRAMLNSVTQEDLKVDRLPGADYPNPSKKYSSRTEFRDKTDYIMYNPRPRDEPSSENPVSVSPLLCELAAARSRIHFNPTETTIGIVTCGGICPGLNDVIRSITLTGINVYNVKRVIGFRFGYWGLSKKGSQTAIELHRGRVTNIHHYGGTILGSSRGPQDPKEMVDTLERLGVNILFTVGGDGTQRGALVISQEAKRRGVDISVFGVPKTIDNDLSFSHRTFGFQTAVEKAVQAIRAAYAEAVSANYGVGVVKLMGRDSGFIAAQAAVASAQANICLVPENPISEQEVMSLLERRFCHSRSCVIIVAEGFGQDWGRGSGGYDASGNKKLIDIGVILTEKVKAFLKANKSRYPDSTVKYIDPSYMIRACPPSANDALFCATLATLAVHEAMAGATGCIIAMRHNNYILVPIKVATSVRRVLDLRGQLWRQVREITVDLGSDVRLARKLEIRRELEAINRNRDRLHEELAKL

With `Cn1cc(C(=O)[C@@H]2CCc3[nH]cnc3C2)c2ccccc21`, the Potency result (in assay [1]; in the assay with 3D7; in the assay with AA1029; in the assay on AS120; in the assay with ATS189; in the assay with C2A) was “inactive” in each case. For the same molecule, the Potency result in the assay on CP185, in the assay with CP191, in the assay on CP192, in the assay on CP194, in the assay on CP211 and with CP217 was “inactive” in each case. The Potency result in the assay on CP237, in the assay with CP238, with CP247, in the assay on CP252, with CP286 and in the assay on Dd2 was “inactive” throughout. For the same molecule, the Potency result in the assay on P94_40 was “inactive”. Also, the activity, negative = inhibition in assay [2] (parasite line A) was 5.71%; in [2] (parasite line B), 16.1%.
On to `CC(=O)C1(O)Cc2c(O)c3c(c(O)c2C(OC2CC(N)C(O)C(C)O2)C1)C(=O)c1c(O)cccc1C3=O` (stereo not given), for which the Potency entry in [1] was “inactive”. Further, the Potency is 5.01 µM (active) in [2] (parasite line A); 11.2 µM (active) in assay [2] (parasite line B); 3.16 µM (active) with 3D7; 5.01 µM (active) with AA1029; 4.47 µM (active) in the assay with AS120; 8.91 µM (active) with ATS189. The Potency is 8.91 µM (active) in the assay with C2A; 7.94 µM (active) with CP185; 5.01 µM (active) with CP191; 10.7 µM (active) in the assay on CP192; 12 µM (active) in the assay with CP194; 9.53 µM (active) in the assay with CP211. The Potency was 10 µM (active) with CP217; 2.82 µM (active) in the assay with CP237; 8.91 µM (active) in the assay with CP238; 5.01 µM (active) in the assay on CP247; 8.91 µM (active) in the assay on CP252; 3.16 µM (active) in the assay with CP286. Besides, the values for the Potency with Dd2 and in the assay with P94_40 were 4.47 µM (active) and 5.01 µM (active), respectively.
`CCCC(=O)Nc1c(I)cc(I)c(C[C@H](CC)C(=O)O)c1I`: the Potency result (in [1]; in the assay on 3D7; in the assay on AA1029; with AS120; in the assay on ATS189; with C2A) was “inactive” each time. Further, the Potency entry in the assay on CP185, in the assay on CP191, in the assay on CP192, in the assay with CP194, in the assay on CP211 and in the assay on CP217 was “inactive” each time. Also, the Potency entry in the assay on CP237, in the assay with CP238, in the assay with CP247, with CP252, in the assay on CP286 and with Dd2 was “inactive” each time. Moreover, in the assay with P94_40, the Potency entry is “inactive”. Besides, the values for the activity, negative = inhibition in assay [2] (parasite line A) and in assay [2] (parasite line B) were 2.81% and -1.24%, respectively.
For `Nc1ncn(C2C[C@H](O)[C@@H](CO)O2)c(=O)n1` (stereo not given in full), the Potency result (in [1]; in the assay on 3D7; with AA1029; in the assay on AS120; in the assay on ATS189; in the assay with C2A) was “inactive” throughout. For the same molecule, the Potency entry with CP185, in the assay on CP191, with CP192, in the assay on CP194, in the assay on CP211 and with CP217 was “inactive” in each case. For the same molecule, the Potency result in the assay on CP237, in the assay on CP238, in the assay on CP247, in the assay on CP252, with CP286 and in the assay with Dd2 was “inactive” in each case. Further, the Potency result with P94_40 was “inactive”. The activity, negative = inhibition in assay [2] (parasite line A) is 2.14%; in [2] (parasite line B), -13.9%.
Regarding `CO/N=C(/C(=O)N[C@@H]1C(=O)N2C(C(=O)O)=C(CSc3nnnn3C)CS[C@H]12)c1csc(N)n1`, the Potency entry (in assay [1]; in the assay on 3D7; in the assay with AA1029; in the assay with AS120; in the assay with ATS189; in the assay on C2A) was “inactive” in each case. Besides, the Potency result in the assay with CP185, in the assay on CP191, in the assay on CP192, in the assay with CP194, in the assay on CP211 and in the assay on CP217 was “inactive” each time. The Potency result with CP237, in the assay with CP238, with CP247, with CP252, with CP286 and in the assay on Dd2 was “inactive” each time. For the same molecule, the Potency entry in the assay with P94_40 was “inactive”. Further, the activity, negative = inhibition in [2] (parasite line A) was 6.68%; in assay [2] (parasite line B), 0.88%.
As for `CC(CN1CC(=O)NC(=O)C1)N1CC(=O)NC(=O)C1` (stereo not given), the Potency result (in assay [1]; in the assay on 3D7; in the assay with AA1029; in the assay on AS120; in the assay with ATS189; in the assay with C2A) was “inactive” throughout. For the same molecule, the Potency result with CP185, with CP191, in the assay with CP194, in the assay on CP211, in the assay on CP217 and in the assay on CP237 was “inactive” in each case. Further, the Potency result in the assay with CP238, with CP247, in the assay with CP252, with CP286, in the assay on Dd2 and in the assay with P94_40 was “inactive” each time. Besides, the results for the activity, negative = inhibition in assay [2] (parasite line A) and in [2] (parasite line B) were 1.79% and 0.945%, respectively.
